# Sm TGR block: S. mansoni TGR enzyme inhibition; Potency, µM (highest dose often 114 µM), without a hit: top-dose activity change, negative = inhibition, hits mostly inhibitors; AID 485364; purified TGR, DTNB reduction, TNB absorbance 405 nm; 360,000 compounds, 3% hits; active means well fitted inhibition curve with a large enough effect; inconclusive means small, poorly fitted or top-dose-only effect; inactive means no such curve, though single readings can be large or run the other way; further: nearly all actives have a fitted effect of over 60% in size
#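 First, TGR (20 nM dispensed) and NADPH were mixed with compound. Second, a 15 min room-temperature incubation followed. Third, further NADPH and then DTNB were added to start the reaction. Finally, TNB absorbance was monitored kinetically.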
# MARV entry inh: blocks Marburg virus binding to or entry into cells; Marburg virus pseudotyped entry inhibition, cell reporter; Potency, µM (doses to about 37.8 µM), without a hit: top-dose activity change, negative = inhibition, most hits filed as inhibitors; 300,000 compounds, 1.8% hits; AID 540276; calls by dose curve; tested in HEK293 cells
# VACV mCherry inh: inhibitors of vaccinia virus infection (mCherry reporter signal); 310,000 compounds, 0.63% hits; Potency, µM (series often up to 36.5 µM), inactives show at the highest dose activity change, negative = inhibition, actives largely listed as inhibitors; Vaccinia virus mCherry reporter infection, fluorescence; calls by dose curve; tested in A549 cells; further: nearly all actives have a fitted effect of over 35% in size
# FMDV antiviral: foot and mouth disease virus antiviral activity | 410,000 compounds, 1.2% hits | Potency, µM (doses to about 57.9 µM), for the others: top-dose activity change, negative = inhibition, actives largely listed as inhibitors | FMDV antiviral cell-based qHTS | AID 1159524; calls by dose curve; tested in HEK293T cells; further: read-out not given here; nearly all actives have a fitted effect of over 45% in size
# Lassa entry inh: blocks Lassa virus binding to or entry into cells. Potency, µM (top dose mostly 37.9 µM), for inactives: top-dose activity change, negative = inhibition, most hits filed as inhibitors. Lassa virus pseudotype entry inhibition, cell reporter. 300,000 compounds, 1.2% hits; calls by dose curve; tested in HEK293 cells; further: nearly all actives have a fitted effect of over 50% in size
# VACV Venus inh: vaccinia inhibition (Venus reporter); Vaccinia virus Venus reporter expression, fluorescence; Potency, µM (highest dose often 36.5 µM), inactives show at the top dose activity change, negative = inhibition, most hits filed as inhibitors; 330,000 compounds, 0.46% hits; AID 720580; calls by dose curve; tested in A549 cells; further: nearly all actives have a fitted effect of over 30% in size
# * marks the source's active call; other numbers are inactive results; i = inactive; ? = inconclusive; . = no result shown; ! = not confirmed by another sample; [ ] = remark or other dose. Compounds with a hit are over-represented: about 5.4% of the library has one in this group of screens. On the % scale 0 is the no-effect control and ±100 the full control effect; potency means the concentration at half of the fitted maximal effect.
SMILES,Sm TGR block,MARV entry inh,VACV mCherry inh,FMDV antiviral,Lassa entry inh,VACV Venus inh
Cc1ccc(-c2nc(CS(=O)(=O)CC(=O)N3CCN(C)CC3)c(C)o2)cc1,-20%,.,.,?,.,.
COc1ccc(C[C@@H]2CN3C(=NC[C@@H]3C)N2CCNC(=O)c2ccc(C)c(Br)c2)cc1,-15%,.,-18%,-12%,.,-22%
CCOC(=O)c1ccc(NC(=O)COc2ccccc2CNC2CCCC2)cc1,-10%,8.9µM*,i,-21%,?,?
Cc1cccc(N=C2NC(=O)/C(=C/C=C/c3ccco3)S2)c1,40µM*,?,?,9%,18µM*,-17%
COc1ccc(CNC(=O)c2[nH]c(C(F)(F)F)nc2-c2ccccc2)cc1OC,.,.,i,-10%,.,1%
CN(CCCCCC(=O)/C=N\O)Cc1ccccc1,.,0%,.,.,.,.
Cn1c2ccccc2c2c(C(=O)NCc3ccco3)cn(C3CCCCC3)c(=O)c21,79µM*,-24%[46.1 µM],-13%,?,?,-3%
COC(=O)C1=C2CCO[C@@H]2[C@H]2[C@@H](C)[C@H](OC)c3ccccc3[C@H]12,.,0%[14.2 µM],.,.,?,.
CC(C)(C)C(=O)CSc1nc2ccsc2c(=O)n1Cc1ccccc1Cl,0%,.,-9%,-4%,27%[46.1 µM],-13%
CCC1NC(C(=O)O)Cc2c1[nH]c1ccccc21 (configuration not stated),40µM*,.,34%,-3%,.,1%
NC(=O)[C@@H]1CCCN1C(=O)CCN1Cc2ccccc2OC(c2ccccc2F)C1 (some centres not stated),.,.,-11%,-10%,.,-7%
CCc1ccc(NC(=O)C(C)Sc2nc(-c3ccco3)c(C#N)c(=O)[nH]2)cc1 (configuration not stated),40µM*,6%[46.1 µM],-9%,19%,?,-2%
COc1ccc(/C=C/C(=O)OCC(=O)c2ccccc2F)cc1,.,-2%,-22%,39%,-4%,-16%
NC(=O)CS(=O)(=O)c1ccc(Cl)cc1,8%,3%[46.1 µM],-29%,-2%,3%[46.1 µM],-2%
COc1ccc(-c2ccc(CCC(=O)O)n2-c2ccccc2O)cc1,28µM*!,-11%[46.1 µM],-8%,38%,-7%[46.1 µM],-2%
CCOCCCNC(=O)c1ccc2c(=O)n(CCc3ccc(OC)c(OC)c3)c(=O)[nH]c2c1,-3%,.,-7%,-22%,-26%[46.1 µM],-7%
Cc1ccc2nc(CSc3nc(C)ccc3C#N)[nH]c2c1,-10%,2.3µM*,.,8.9µM*,1µM*,.
Cc1ccc(CNS(=O)(=O)c2ccc(F)c(F)c2)n1C,20µM*,0%[46.1 µM],-20%,15%,14%[46.1 µM],25%
COc1cc(=O)n2c(c1C(=O)N(C)Cc1nonc1C)CCN(Cc1cc(C)ccc1C)CC2,.,.,-14%,-19%,.,-7%
Cc1ccc(CNC(=O)c2ccc3oc(=O)n(Cc4ccccc4)c3c2)cc1,-2%,.,-4%,-15%,?,0%
CCOc1ccc(C(c2c(O)cc(C)n(Cc3ccco3)c2=O)N2CCCCC2)cc1 (configuration not stated),7.1µM*,.,-17%,-6%,?,-11%
Cc1c(C(=O)N2CCC(C)CC2)c(S(=O)(=O)N2CCN(c3ccc(Cl)cc3)CC2)c(C)n1C,0%,.,-13%,-7%,-11%[46.1 µM],-13%
O=C1C(=O)N(CCN2CCOCC2)[C@@H](c2ccccn2)/C1=C(\O)c1ccccc1,.,23%,.,.,.,.
CCc1ccc(-n2c(N3CCN(c4cccc(Cl)c4)CC3)nc3ccccc3c2=O)cc1,-3%,?,-13%,0%,-18%[46.1 µM],-20%
O=C(Nc1ccc(Cc2ccncc2)cc1)c1ccc(S(=O)(=O)N2CCCC2)cc1,5%,?,-24%,16µM*,?,-2%
SMILES,Sm TGR block,MARV entry inh,VACV mCherry inh,FMDV antiviral,Lassa entry inh,VACV Venus inh
CC(C)n1c(CCC(=O)O)ccc1-c1ccccc1,18µM*,-1%,14%,1%,.,-1%
O=C1[C@H]2[C@H]3[C@H](O)[C@H](O)C/C(=N\OCc4ccccc4)[C@H]3CC[C@H]2C(=O)N1C1CCCCC1,.,-25%[14.2 µM],.,.,.,.
Cc1cc2nc3c(nc2cc1C)C(O)=C3O,14µM*,.,.,-27%,.,.
COc1ccc(S(=O)(=O)NCC(c2cccnc2)N2CCN(c3ccccc3)CC2)cc1C (configuration not stated),?,-2%,-17%[1.46 µM],4%,-19%,10µM*
Cc1ccc(CNC(=O)c2nc(SCc3cccc(C)c3)ncc2Cl)cc1,1%,-6%[46.1 µM],i,0%,-4%[46.1 µM],3%
CCOc1ccc(OCc2cccc(C(=O)N3CCCCCC3)c2)cc1,-1%,?,i,-72%,3.5µM*,-11%
Cn1c(=O)c2c(nc(NC[C@@H](O)CO)n2CCc2ccccc2)n(C)c1=O,.,-7%,.,.,.,.
CCC(CC)C(=O)Nc1nc(-c2ccc3c(c2)CCN3C(=O)C2CC2)c(C)s1,-10%,?,.,11µM*,11µM*,-21%
CCOc1ccc(-c2cc(C(=O)NCc3ccccc3)c3c(-c4ccc(CC)cc4)[nH]nc3n2)cc1,0%,.,i,-27%,19%[46.1 µM],-3%
COc1ccccc1N1CCN(C(=O)c2cc3c(=O)n(Cc4cccs4)ccc3nc2C)CC1,-10%,.,-28%,?,-2%[46.1 µM],-16%
COCCCNC(=O)C1CCN(C(=O)c2ccc(-n3ccc4ccccc43)s2)CC1,9%,.,-13%,17%,?,-6%
O=C(CS(=O)(=O)c1ccc(F)cc1)Nc1nnc(-c2cccs2)o1,-9%,27%[46.1 µM],-1%,-3%,-1%,-1%
O=C(c1cc2sccc2n1Cc1ccc(F)cc1)N1CCN(c2nc3ccccc3s2)CC1,1%,3.5µM*,?,?,-35%,?
CCOc1ccc(S(=O)(=O)NCC(c2ccc(N(C)C)cc2)N2CCCC2)cc1 (configuration not stated),1%,.,-19%,-13%,-2%[46.1 µM],-12%
COc1cccc(CNC(=O)C2CCC(CNc3nc(=S)[nH]c4ccccc34)CC2)c1 (configuration not stated),-4%,-7%[46.1 µM],-25%,-11%,.,-10%
COc1ccc2c(CNCc3ccco3)c(C(=O)O)n(Cc3ccccc3)c2c1,-11%,.,-2%,0%,-1%[46.1 µM],-7%
O=C1N=c2ccc(Br)cc2=C1c1sc(=S)n(NS(=O)(=O)c2ccccc2)c1O,11µM*,?,-3%,-13%,-2%[46.1 µM],-8%
COc1ccccc1C1c2ccc3ccccc3c2Oc2ncn(CCN(C)C)c(=N)c21 (configuration not stated),-11%,2.8µM*,-20%,-31%,?,?
COc1ccc(OC)c(NC(=O)CNC(=O)Cn2cnc3ccccc3c2=O)c1,1%,0.71µM*,.,-4%,-4%,7%
CN1CCCN(Cc2nc(-c3ccc(Cl)cc3)no2)CC1,18µM*,-5%[46.1 µM],-6%,-25%,24%[46.1 µM],1%
Cc1ccc(NC(=O)CN2C(=O)N/C(=C/c3ccco3)C2=O)cc1,50µM*,3%,i,0%,5%,-9%
COCC(=O)N1CCC2(CC1)CN(C(=O)Nc1ccc(OC)cc1)C2,.,.,.,-9%,.,.
